Assay results published in PubChem BioAssay (NCATS).
Several values for one entry are separate records, joined by “and”; a condition that tells them apart may be missing. Equal values may be shown once. Inconclusive results are not listed. Activity calls are given as the source filed them. The call rests on the fitted dose curve; in most records, active means well fitted curve in the direction sought with a large enough effect; inconclusive means small, poorly fitted or top-dose-only effect, or another doubt; inactive means no such curve, though single readings can be large; an effect the other way counts as inactive or inconclusive.

Assays:
[1] = Viability qHTS for spleen associated tyrosine kinase inhibitor (SYKi) naive MV4-11 cells (AID 1963823); further: nearly all actives have a fitted effect of over 40% in size
Outline: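 Luminescence from CellTiter-Glo, developed 10 min at room temperature, gave viability of MV4-11 cells never exposed to SYK inhibitor. Cells (500/well) had been incubated with compounds for 72 hr under standard culture conditions.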

[2] = Viability qHTS for spleen associated tyrosine kinase inhibitor (SYKi) drug resistant MV4-11 cells (AID 1963824); further: nearly all actives have a fitted effect of over 35% in size
Outline: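 SYK inhibitor-resistant MV4-11 AML cells, 500 per well, added to predispensed compounds and incubated 72 hr at 37 C, 5% CO2. Viability measured by CellTiter-Glo luminescence after 10 min at room temperature.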

[3] = Cellular viability qHTS for adrenocortical cancer (ACC) cell line NCI-H295R (AID 1963990); further: nearly all actives have a fitted effect of over 60% in size
Outline: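 Luminescent ATP read-out (CellTiter-Glo, 20 min RT) after 48 h drug exposure of NCI-H295R cells; a titration up to 46 uM final. Data normalized to doxorubicin (100% inhibition) and DMSO (0%); 4-parameter fit gives IC50, max response.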
Potency means the concentration at half of the fitted maximal effect.

| Structure (SMILES) | Potency [1] | Potency [2] | Potency [3] |
| --- | --- | --- | --- |
| CCO[C@@H]1O[C@H](C(COCc2ccccc2)OCc2ccccc2)[C@H](OCc2ccccc2)[C@H]1O (stereo not given in full) | 15 µM (active) | 11.9 µM (active) | 23.1 µM (active) |
| NC(=O)c1cnc2[nH]ccc2c1NC1C2CC3C[C@H]1CC(O)(C3)C2 (stereo not given in full) | 0.105 µM (active) | 0.468 µM (active) | inactive |
| CC#C[C@@H](CC(=O)O)c1ccc(OCc2cccc(-c3ccc(C(F)(F)F)cc3)c2)cc1 | 18.6 µM (active) | 16.6 µM (active) | 31.6 µM (active) |
| C=C1C(=O)O[C@@H]2[C@H]3C(C)=CC[C@@]34O[C@@]4(C)CC[C@@H]12 | 3.32 µM (active) | 1.48 µM (active) | 17.8 µM (active) |
| CN1CCCN(C(c2ccccc2)c2ccc(Cl)cc2)CC1 (stereo not given) | 21.1 µM (active) | 16.8 µM (active) | 23.1 µM (active) |
| Oc1ccc(/C=C/c2cc(O)cc(O)c2)cc1 | 16.6 µM (active) | 18.6 µM (active) | inactive |
| CNC(=O)c1cccc(-c2ccc3c(N4CCOC[C@@H]4C)nc(N4CCOC[C@@H]4C)nc3n2)c1 | 164 nM (active) and 411 nM (active) and 132 nM (active) | 291 nM (active) and 580 nM (active) and 417 nM (active) | 0.794 µM (active) |
| Cc1nc2ccc(-n3ncc(C(=O)c4cc5ccccc5[nH]4)c3N)cc2[nH]1 | 2.59 µM (active) | 2.59 µM (active) and 4.68 µM (active) | inactive |
| CC(C)[N+](C)(C)CC(O)COc1cccc2ccccc12 (stereo not given) | inactive | inactive | inactive |
| CCC(=O)N1CCOc2c(cc(-c3cc(OC)cc(OC)c3)cc2C(=O)N[C@H]2CCCN(C)C2)C1 | 16.6 µM (active) | 9.34 µM (active) | inactive |
| CNC(=O)[C@@H](NC(=O)[C@H](CC(C)C)[C@H](O)C(=O)NO)C(C)(C)C | 13.2 µM (active) | 10.5 µM (active) | inactive |
| COc1cc2nccc(Oc3ccc(NC(=O)c4cn(C(C)C)c(=O)n(-c5ccc(F)cc5)c4=O)cc3F)c2cc1OC | 0.186 µM (active) | 0.468 µM (active) | inactive |
| OCc1ccccc1O[C@@H]1O[C@H](CO)[C@@H](O)[C@H](O)[C@H]1O | inactive | inactive | inactive |
| Cc1[nH]c(/C=C2\C(=O)Nc3ccc(F)cc32)c(C)c1C(=O)NCCN1CCCC1 | 51.7 nM (active) and 14.4 nM (active) | 73.1 nM (active) and 32.3 nM (active) | 10.1 µM (active) |
| CNCC[C@H](Oc1cccc2ccccc12)c1cccs1 | 18.8 µM (active) | 26.6 µM (active) | 18.4 µM (active) |
| CCCS(=O)(=O)c1nc(NC2CC2)cc(-c2ccc3c(ccn3C3CC(C)(C)NC(C)(C)C3)c2)n1 | 1.75 µM (active) | 1.11 µM (active) | 2.18 µM (active) |
| CCNC(=O)Nc1ccc(-c2nc3c(c(N4CCOC[C@@H]4C)n2)CCN(C2COC2)C3)cc1 | 0.934 µM (active) | 1.86 µM (active) | 3.55 µM (active) |
| C/C=C/c1ccc(O)c(OC)c1 | inactive | inactive | inactive |
| Cc1cc(F)c(C(=O)Nc2cccc(-c3nncn3C(C)C)n2)cc1-n1cnc(C2CC2)c1 | 5.25 µM (active) | 5.25 µM (active) | 14.1 µM (active) |
| OC(c1ccc(-c2ccc(CN3CCN(Cc4ccncc4)CC3)cc2)c(F)c1)(C(F)(F)F)C(F)(F)F | 4.17 µM (active) | 5.9 µM (active) | inactive |
| COC(=O)[C@H]1[C@@H](O)[C@@]2(O)c3c(OC)cc(O[C@@H]4O[C@@H]([C@@H](O)CO)CO[C@H]4OC)cc3O[C@@]2(c2ccc(OC)cc2)[C@@H]1c1ccccc1 | 2.35 µM (active) | 1.66 µM (active) | inactive |
| CCCCCCCCCCCC[N+](C)(C)Cc1ccccc1 | 6.68 µM (active) | 9.44 µM (active) | 29.1 µM (active) |
| Cc1ccc(NS(=O)(=O)c2cccc(C#N)c2)c2[nH]cc(C#N)c12 | 0.166 µM (active) | 0.235 µM (active) | 0.112 µM (active) |
| CC(=O)N1c2ccc(-c3ccc(C(=O)O)cc3)cc2[C@H](Nc2ccc(Cl)cc2)C[C@@H]1C | 0.0525 µM (active) | 0.059 µM (active) | 3.98 µM (active) |
| CCCN(CCC)S(=O)(=O)c1ccc(C(=O)O)cc1 | inactive | inactive | inactive |
